# A selection: hits, their analogues and other compounds. The true share with any hit is near 10%.
# RORgamma inh – ROR gamma (mouse) transcription inhibition. Drosophila S2 Gal4-RORgamma UAS-luciferase reporter, 20 h. Potency, µM (doses to about 53.6 µM), without a hit: at the highest dose activity change, negative = inhibition, hits mostly inhibitors. hit rate 5.4% among 310,000; also: % is scaled to controls: 0 for no effect and ±100 for the full control effect; nearly all actives have a fitted effect of over 60% in size
# Target sequence (P51450 whole entry, looked up, the tested form may be a part): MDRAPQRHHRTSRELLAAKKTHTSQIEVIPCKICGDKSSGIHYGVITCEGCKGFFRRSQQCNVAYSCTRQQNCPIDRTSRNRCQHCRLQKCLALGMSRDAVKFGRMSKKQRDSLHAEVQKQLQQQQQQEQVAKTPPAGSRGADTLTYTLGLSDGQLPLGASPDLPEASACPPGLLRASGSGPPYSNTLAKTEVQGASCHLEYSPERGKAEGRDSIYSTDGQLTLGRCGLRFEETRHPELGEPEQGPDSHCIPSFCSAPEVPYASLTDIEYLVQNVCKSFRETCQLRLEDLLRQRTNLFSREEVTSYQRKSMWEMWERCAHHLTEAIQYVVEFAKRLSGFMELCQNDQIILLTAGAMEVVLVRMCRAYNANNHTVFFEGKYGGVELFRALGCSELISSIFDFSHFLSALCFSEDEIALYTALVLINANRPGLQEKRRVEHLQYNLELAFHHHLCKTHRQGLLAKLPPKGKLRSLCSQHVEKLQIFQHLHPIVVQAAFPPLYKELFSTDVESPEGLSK
#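 Using a luciferase readout, inhibitors were identified by reduced reporter activity in Drosophila cells coexpressing a copper-inducible Gal4–ROR gamma fusion and UAS-driven Photinus luciferase, incubated 20 hr after 700 uM copper sulfate.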
# MCF10A rereplic – inducers of DNA re-replication in MCF 10A breast cells; MCF 10A DNA re-replication, Hoechst nuclear intensity, 48 h; Potency, µM (top dose mostly 46.1 µM), without a hit: top-dose activity, positive = re-replication, hits mostly activators; hit rate 2.9% among 350,000; AID 624296; also: % of control where 0% means no effect; nearly all actives have a fitted effect of over 50% in size
# KB-V1 MDR tox – kills drug-selected multidrug resistant KB-V1 cells. KB-V1 MDR cells viability, CellTiter-Glo, 72 h. hit rate 3.4% among 400,000. Potency, µM (highest dose often 46.1 µM), actives largely listed as cytotoxic; also: % is scaled to controls: 0 for no effect and ±100 for the full control effect; nearly all actives have a fitted effect of over 60% in size
#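 KB-V1, DMEM (no phenol red) + 10% FBS; cpd pin-transferred, titration series; 72 h, 37 degrees C; CellTiter-Glo, luminescence. Data normalized, curve-fit.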
# SW480 rereplic – inducers of DNA re-replication in SW480 colon cancer cells | SW480 DNA re-replication, Hoechst DNA content imaging, 48 h | Potency, µM (doses to about 46.1 µM), without a hit: top-dose re-replication activation, actives largely listed as activators | hit rate 1.8% among 340,000 | AID 624297; also: % of control where 0% means no effect; nearly all actives have a fitted effect of over 55% in size
#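 Treated cells incubate 48 hr (37 C, 5% CO2), are stained 40 min with Hoechst, and nuclear fluorescence is enumerated; a rise in nuclei with high DNA signal marks re-replication.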
# Gal4-VP16 FLuc – Gal4-VP16 reporter inhibition counter-screen. AID 2546. hit rate 3.5% among 310,000. Potency, µM (highest dose often 53.6 µM), without a hit: top-dose activity, negative = inhibition, most hits filed as inhibitors. Drosophila S2 Gal4-VP16 UAS-luciferase, luminescence, 20 h;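 also: Gal4-VP16 expression switched on by copper sulfate through the metallothionein promoter; % is scaled to controls: 0 for no effect and ±100 for the full control effect; nearly all actives have a fitted effect of over 50% in size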
# KB-3-1 cytotox – KB-3-1 parental cell cytotoxicity; KB-3-1 viability, CellTiter-Glo ATP luminescence, 72 h; Potency, µM (series often up to 46.1 µM), most hits filed as cytotoxic; hit rate 1.4% among 400,000; AID 1347075; also: % is scaled to controls: 0 for no effect and ±100 for the full control effect; nearly all actives have a fitted effect of over 60% in size
#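 Screening of KB-3-1 cells (DMEM, 10% FBS, phenol-red free) ran from lowest to highest compound concentration; after 72 h at 37 °C viability was read luminescently and curves fitted.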
# The depositor's hits bear a star; i = inactive; ? = inconclusive; · = no result given; [ ] = another dose, or the depositor's remark. Calls follow the shape of the dose curve; as a rule, active = well fitted curve in the direction sought with a large enough effect; inconclusive = small, poorly fitted or top-dose-only effect, or another doubt; inactive = no such curve, though single readings can be large; an effect the other way counts as inactive or inconclusive. Potency is read from the fitted curve at half-maximal effect.
SMILES,RORgamma inh,MCF10A rereplic,KB-V1 MDR tox,SW480 rereplic,Gal4-VP16 FLuc,KB-3-1 cytotox
Cc1ccc2c(c1)C(=O)C(=O)N2Cc1ccc(Br)cc1,·,?,?,18µM*,·,i
N#CC1=C(Nc2ccccc2Cl)SC2(CCCC2)NC1=O,·,·,i,·,·,i
CN(Cc1cnn(Cc2ccccc2)c1)C(=O)CN=C1NS(=O)(=O)c2ccccc21,·,2%,i,-7%,·,i
Cc1[nH]c2ccc(C(=O)NC3CCCC3)cc2c1C,·,6%,i,2.6µM*,·,i
Cc1ccc(C(=O)COC(=O)c2cc(-c3ccccc3)nc3ccccc23)cc1C,·,·,i,·,·,i
COc1ccccc1OCCn1c(=O)n(C)c2ccccc21,27%,0%,i,9%,-8%,i
CCCOc1ccc(C(=O)NC(=S)N2CCN(c3cc4c(cc3F)c(=O)c(C(=O)O)cn4CC)CC2)cc1,1.8µM*,-2%,i,21%,-16%,i
O=C(NC(NC(=S)Nc1ccccc1)C(Cl)(Cl)Cl)c1cccc(Cl)c1 (stereo not given),11µM*,?,?,?,?,?
CO[C@H](C(=O)N(C)C[C@@H]1OCc2ccccc2-c2c(n(C)c3ccccc23)C(=O)N([C@H](C)CO)C[C@@H]1C)c1ccccc1,·,·,i,·,·,i
COc1ccc(C(=O)Nc2sc(C)c(-c3ccccc3)c2C#N)cc1OC,-17%,?,?,-10%,-15%,i
COCCCNC(=O)c1ccc2c(=O)n(Cc3ccc(Cl)cc3)c(=S)[nH]c2c1,18µM*,1%,i,?,?,i
COc1cc(OC)c(-c2nnc3n(CCc4ccccc4)c(=O)c4ccccc4n23)cc1OC,?,·,·,·,-1%,·
CCOC(=O)c1ccc(N2C(=O)c3n[nH]c(C)c3C2c2ccc(CC)cc2)cc1 (stereo not given),·,·,i,·,·,i
O=C(O)c1cccc(NC(=S)N/N=C/c2ccccn2)c1,4.5µM*,-4%,i,-1%,?,i
O=S(=O)(c1ccc(Oc2ncnc3scc(-c4ccccc4)c23)cc1)N1CCOCC1,?,21µM*,?,10%,1%,?
Cc1ccc(/C=N/Nc2nc(N3CCCCC3)nc(N3CCCCC3)n2)o1,8.9µM*,18%,i,6%,?,i
S=C(Nc1cccc2ccccc12)NC1CCCCC1,2µM*,?,i,0%,10µM*,?
CCOC(=O)c1c(C)oc2ncnc(N3CCN(c4ccccc4OC)CC3)c12,·,·,i,·,·,i
Cc1ccc(-n2cc[nH]c2=S)c(C)c1,10µM*,0%,i,-20%,?,i
CCN(CC)S(=O)(=O)c1ccc(N2CCCC2)c(NC(=O)C2=COCCO2)c1,·,-10%,i,?,·,i
CCOc1ccc2c(c1)c(=O)c(C(=O)c1ccc(CC)cc1)cn2CC(=O)Nc1ccc2c(c1)OCCO2,·,·,i,·,·,i
Cc1ccc([C@@]2(OC(=O)c3ccccc3)C(=O)N(C(=O)OC(C)(C)C)c3ccccc32)cc1,·,·,i,·,·,i
C/C(=N\NC(=O)C1CCCN(S(=O)(=O)c2ccccc2)C1)c1ccncc1 (stereo not given),3%,-1%,i,-1%[9.22 µM],-6%[0.365 µM],i
CC(C)=C[C@H]1C[C@H](C)[C@H]2CC[C@H](C)c3c(O[C@@H]4OC[C@@H](O)[C@H](O)C4O)c(O)c(C)c1c32 (stereo not given in full),·,21µM*,i,-92%[9.22 µM],·,i
COc1cccc(CN(C)Cc2cc(=O)oc3cc(O)c(Cl)cc23)c1,-25%,21µM*,i,?,-3%,?
SMILES,RORgamma inh,MCF10A rereplic,KB-V1 MDR tox,SW480 rereplic,Gal4-VP16 FLuc,KB-3-1 cytotox
O=C1CC(/C=C/c2ccncc2)=Nc2ccccc2N1,26%,?,?,16µM*,0%,?
Cn1cc(-c2ccc3c(c2)OCO3)c2ccccc21,·,·,i,·,·,i
CCCCNCC,13%,·,·,·,-1%,·
Cc1cccc2cc(CN(Cc3nnnn3C3CCCC3)C3CCCCC3)c(=O)[nH]c12,·,?,23µM*,?,·,i
CCCCCCN1CCN(C2CN(Cc3ccc(F)cc3)S(=O)(=O)C2)CC1 (stereo not given),·,·,i,·,·,?
N#C/C(=N\Nc1cccc(Cl)c1)C(=O)c1ccccc1,25%,?,?,-1%,?,16µM*
Cc1[nH]c2ccccc2c1C(=O)CSC(=S)N1CCCCC1,?,-63%,13µM*,2%,-2%,i
NC(=S)Cc1nc(-c2ccc(Cl)cc2)cs1,5µM*,?,i,-14%,?,i
COc1ccccc1C(=O)Nc1nc2ccccc2s1,0.63µM*,17%,?,-1%,1µM*,?
CN1/C(=C\C(=O)c2cccnc2)C(C)(C)c2ccccc21,18%,16%,?,?,22%,i
CNS(=O)(=O)c1ccc(NC(=O)C2c3ccccc3Oc3ccccc32)cc1,-41%,1%,i,-24%,-28%,i
CSc1ncccc1C(=O)Nc1ncc(C)s1,11µM*,7%,i,0%,-21%,i
CC1CCCCN1C(=O)Cn1c(=O)oc2cc(S(=O)(=O)N3CCCC3)ccc21 (stereo not given),2.5µM*,9%,i,7%,-3%,i
COc1ccc(S(=O)(=O)N2CCN(CC(=O)Nc3sccc3C(N)=O)CC2)cc1OC,·,0%,i,-15%,·,i
CN1Cc2c(C(=O)OC(C)(C)C)ncn2-c2ccsc2C1=O,11%,·,·,·,-4%,·
Cc1ccnc(NC(=O)c2ccccc2[N+](=O)[O-])c1,27%,9%,?,-1%,3%,i
COc1ccc(-n2ccnc2SCC(=O)c2c(N)n(C3CC3)c(=O)[nH]c2=O)cc1,·,·,i,·,·,i
CC1CC(C)CN(C(=O)/C=C/c2ccc([N+](=O)[O-])s2)C1 (stereo not given),-10%,22%,?,?,7%,i
Cc1cc(NC(=O)COC(=O)C(Nc2ccc(C(F)(F)F)cc2Cl)C(C)C)no1 (stereo not given),?,21µM*,i,23%,?,i
COc1ccc2c(c1)CC(C(=O)NCCN1CCN(c3cccc(Cl)c3)CC1)CO2 (stereo not given),·,·,i,·,·,i
CCc1nc2c(OCc3ccc(Cl)cc3)cccn2c1N(C)C(=O)c1ccc2c(c1)OCO2,·,·,i,·,·,i

# Assay outcomes deposited in PubChem BioAssay by National Center for Advancing Translational Sciences (NCATS).
